Screening results deposited in PubChem BioAssay by National Center for Advancing Translational Sciences (NCATS).
Rows were chosen to be rich in hits. Some 19% of all compounds tested hit in one or more screens of this group.
HT1080 IDH1KD tx: qHTS for induction of synthetic lethality in tumor cells producing 2HG: qHTS for the HT-1080-IDH1KD cell line | HT-1080 IDH1 knockdown viability, ATP luminescence, 48 h | Potency, µM (titrated, usually from 46.1 µM), without a hit: top-dose activity, negative = toxicity, usual class: cytotoxic | 360,000 compounds, 2% hits | AID 686971, 2013;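 also: potency is read from the fitted curve at half-maximal effect; 0% = DMSO wells and -100% = cell-free medium wells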
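Using the IDH1-knockdown HT-1080 line run in the same batch and compound series as the NT line, viability after 48 h at 37 °C was determined by CellTiter-Glo luminescence and expressed as % activity.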
HT1080-NT tox: qHTS for induction of synthetic lethality in tumor cells producing 2HG: qHTS for the HT-1080-NT fibrosarcoma cell line; HT-1080-NT fibrosarcoma viability, CellTiter-Glo ATP luminescence, 48 h; Potency, µM (series often up to 46.1 µM), for the others: at the top dose activity, negative = less viability, most hits filed as cytotoxic; 360,000 compounds, 1.6% hits;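 also: NT is the 2HG producing partner of a matched IDH1 knockdown line; potency is read from the fitted curve at half-maximal effect; 0% = DMSO-treated cells and -100% = media-only wells without cells; nearly all actives have a fitted effect of over 55% in size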
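HT-1080-NT; 750 cells/well; 5% FBS RPMI; 48 h compound, 37 degrees C; CellTiter-Glo luminescence; curve fitting and curve-class assignment.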
DT40 TDP1 CPT: qHTS for Inhibitors of human tyrosyl-DNA phosphodiesterase 1 (TDP1): qHTS in cells in presence of CPT; chicken DT40 Tdp1-/-;hTDP1 cells + 20 nM CPT, ATP luminescence, 48 h; Potency, µM (series often up to 46.2 µM), for inactives: at the top dose activity change, negative = growth inhibition, most hits filed as inhibitors; 420,000 compounds, 12% hits; also: potency is read from the fitted curve at half-maximal effect; nearly all actives have a fitted effect of over 55% in size
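Chicken DT40 Tdp1-/- cells stably complemented with human TDP1 were seeded at 400 cells/well in medium containing 20 nM camptothecin, exposed to pin-transferred compounds, and grown at 37 °C for at least 48 hr. Viability was read as ATP luminescence.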
IL1B secr inh: qHTS for Inhibitors of Inflammasome Signaling: IL-1-beta AlphaLISA Primary Screen; activity change, % at 57.5 µM; THP-1 LPS/ATP IL-1B secretion, AlphaLISA, 16 h; hits give low values; 360,000 compounds, 4.7% hits; AID 743279, 2014; in the data active = activity change below about -50%; inconclusive = mostly about -30% to -49%
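THP-1 cells pretreated 1 hr with compounds (up to 57.5 uM final), then stimulated with LPS (250 ng/mL final) plus ATP (1.25 mM final); secreted IL-1B measured by AlphaLISA after 16 hr, decreased signal indicating inhibition.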
DT40 TDP1 no CPT: qHTS for Inhibitors of human tyrosyl-DNA phosphodiesterase 1 (TDP1): qHTS in cells in absence of CPT. Potency, µM (highest dose often 46.2 µM), without a hit: top-dose activity change, negative = growth inhibition, actives largely listed as inhibitors. DT40 Tdp1-/- hTDP1 cells, no CPT, ATP luminescence, 48 h. 420,000 compounds, 15% hits; also: potency is read from the fitted curve at half-maximal effect; nearly all actives have a fitted effect of over 55% in size
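DT40 Tdp1-/-;hTDP1 cells, no CPT (DMSO vehicle only), 400 cells/well; compounds pin-transferred; ≥48 hr, 37 °C; CellTiter-Glo 30 min RT dark, luminescence read.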
The depositor's hits bear a star; ? = inconclusive; / = no result given; [ ] = another dose, or the depositor's remark. Unless noted, calls follow the shape of the dose curve; as a rule, active = well fitted curve in the direction sought with a large enough effect; inconclusive = small, poorly fitted or top-dose-only effect, or another doubt; inactive = no such curve, though single readings can be large; an effect the other way counts as inactive or inconclusive. Unless noted, % is scaled to controls: 0 for no effect and ±100 for the full control effect.

SMILES	HT1080 IDH1KD tx	HT1080-NT tox	DT40 TDP1 CPT	IL1B secr inh	DT40 TDP1 no CPT
COc1ccc(CNc2ncncc2-c2ccc(N(C)C)cc2)c(OC)c1	/	/	18µM*	/	?
COc1ccc(/C=C(\C#N)C(=O)N2CCOCC2)cc1Br	3%	6%	3%	-68*	-6%
CN(C)S(=O)(=O)N1CCN(CC(=O)Nc2ccc(Br)cc2)CC1	0%	7%	-13%	50	-3%
CCCCN1C(=O)CN(C2CCCCC2)C(=O)C1c1ccc(OC(C)C)c(OC)c1 (centres undefined)	/	/	-24%	/	?
Cc1cc2cc(CN(CC3CCCO3)C(=O)c3cnccn3)c(=O)[nH]c2cc1C (centres undefined)	?	-6%	1%	-1	-30%
O=C(Nc1nc2ccccc2n1CCN1CCOCC1)c1ccc(COc2ccccc2Br)o1	?	-11%	?	-95*	?
O=C(Cn1cc(C(=O)c2ccco2)c2ccccc21)Nc1ccccc1Cl	/	/	-8%	/	-21%
CN(C)c1ncnc2ccc(-c3cccc(C#N)c3)cc12	/	/	26µM*	/	?
Cc1ccc(-n2c(C)cc(C(=O)COC(=O)C3=NNC(=O)CC3)c2C)cc1	-7%	-7%	16µM*	5	?
O=C(CC1C(=O)NC2CCCCC2N1C(=O)c1ccc(F)cc1)Nc1ccccc1 (centres undefined)	2%[9.24 µM]	-6%	-16%	26	-9%
CCOCCOC(=O)C1=C(C)NC2=C(C(=O)CC(c3cccs3)C2)C1c1ccsc1 (centres undefined)	-28%	?	?	-20	?
N=c1oc2cc(O)ccc2cc1C(=O)Nc1ccc(Cl)cc1	?	-4%	?	-89*	8%
O=C(CNc1cc([N+](=O)[O-])ccc1NCCO)Nc1cccc(S(=O)(=O)N2CCCCC2)c1	-1%	-4%	?	-21	?
Cc1ccc(N(CN2CCCC2=O)C(=O)c2ccc(C)c(C)c2)cc1	0%	6%	8.2µM*	-21	7.3µM*
O=C(Cn1nnc(-c2ccccc2)n1)Nc1cccc(S(=O)(=O)N2CCOCC2)c1	7%	7%	?	-9	12µM*
CC(=O)Nc1ccc(C23CC4CC(CC(C4)C2)C3)cc1	4%	-3%	-1%	11	?
CC1(C(=O)Nc2cccc(Oc3ccccc3)c2)CCN1Cc1cc2ccccc2o1 (centres undefined)	?	-24%	23µM*	-7	?
C=CCOC(=O)C1=C[C@@H](c2csc3ccccc23)C[C@@H](OCc2ccc(CO)cc2)O1	-28%	-2%	?	3	?
CC(C)Cn1c(N)c(C(=O)COC(=O)c2ccc3ccccc3n2)c(=O)n(C)c1=O	-8%	-9%	16µM*	11	16µM*
COc1ccc(CCN2CCCC(CN(C)Cc3cc(OC)c(OC)c(OC)c3)C2)cc1 (centres undefined)	?	-23%	21µM*	-14	16µM*
COc1cc2c(cc1OC)C(c1ccc(-c3cc(Cl)ccc3Cl)o1)=NCC2	-7%	-7%	2.6µM*	-93*	1.6µM*
COc1ccccc1N(CC(=O)Nc1cc(C)on1)S(=O)(=O)c1cccc(C(F)(F)F)c1	-3%	-15%	?	4	?
COc1ccc(/C=N/NC(=O)c2c(C)nc3ccc(Br)cn23)cc1OC	4.6µM*	?	8.2µM*	46	7.3µM*
COc1ccccc1C(=O)Nc1ccccc1N1CCCCC1	-15%	-5%	?	-28	18µM*
CC(C)N1CCN(S(=O)(=O)c2ccccc2)c2ccccc21	-16%	-18%	?	20	?
SMILES	HT1080 IDH1KD tx	HT1080-NT tox	DT40 TDP1 CPT	IL1B secr inh	DT40 TDP1 no CPT
COc1cc(C(=O)N2CCN(c3ccc(C)cc3C)CC2)cc(OC)c1OC	5.8µM*	4.6µM*	2.9µM*	95	3.7µM*
CN(C)C1=NCCN1CCCC1CCCC1	3%	8%	?	23	12µM*
O=C(N/N=C/C(Br)=C/c1ccccc1)c1cnccn1	?	?	1.6µM*	-99*	2.3µM*
CCN(CC)CCNC(=O)c1cnn(-c2nccc(-c3cc4ccccc4o3)n2)c1C	/	/	0%[9.04 µM]	/	?
Cc1ccc(NC(=O)Cc2coc3ccc(C(C)C)cc23)cc1Cl	/	/	?	/	29µM*
O=C(Nc1cccc(NC(=O)c2ccc(-c3cccc(Br)c3)o2)c1)c1ccco1	?	-44%	16µM*	-59*	11µM*
O=C(Nc1ccc(O)cc1)c1cccc(Oc2ccc([N+](=O)[O-])cc2)c1	?	?	?	-68*	18µM*
Cc1cccc(N2N=C(C(=O)O)CCC2=O)c1	-6%	-1%	1%	21	11%
O=C(CN1CCCC1c1cccs1)Nc1cc(S(=O)(=O)N2CCCCC2)ccc1Cl (centres undefined)	?	-29%	16µM*	-15	?
CN(C)Cc1ccccc1-c1ccc2ncnc(NCc3ccccc3)c2c1	/	/	?	/	-21%
Cc1ccc(/C=N/NC(=O)c2ccccc2OCc2cccc(Br)c2)o1	-2%	-30%	6.5µM*	-99*	7.3µM*
COc1ccc(NS(=O)(=O)c2cccc(C(=O)N/N=C/c3ccccc3OC)c2)cc1	8%	-4%	-27%	13	?
CN(C)CCCNC(=S)Nc1ccc(-c2ccccc2)cc1	?	21µM*	?	-6	?
CC1(C)OC2CC3C4CC(F)C5=CC(=O)C=CC5(C)C4C(O)CC3(C)[C@]2(C(=O)CO)O1 (some centres undefined)	/	/	-25%	/	-12%
Cc1noc(C)c1NC(=O)N(C)C[C@H]1OCCCC[C@@H](C)Oc2ccc(NC(=O)Nc3ccc(F)cc3)cc2C(=O)N([C@@H](C)CO)C[C@H]1C	-1%	-14%	?	11	18µM*
CCOC(=O)c1cc(-c2ccccc2)sc1NC(=O)CCN1C(=O)c2ccccc2C1=O	22%	20%	-20%	3	?
COc1ccc(C=O)cc1OC(=O)N1CCOCC1	14%	0%	35%	-5	15%
Cc1ccc2c(c1)N(CCC(=O)NCc1cccs1)C(=O)C(C)O2 (centres undefined)	2%	5%	?	1	-13%
